# Assay outcomes from PubChem.
# This is a sample that favours compounds with a hit; in the whole collection about 3.5% have one here.
# LEDGF integ inh = blocks HIV-1 LEDGF/p75-dependent DNA integration | TR-FRET IN-LEDGF/p75 DNA integration, Eu/Cy5 | inhibition, % at 3.7 µM | 0.64% of 370,000 active;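 active = inhibition above the screen-wide mean plus 3 SD, cut at about 13% in these data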;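 note: signal is the Cy5 over europium emission ratio at 671 and 618 nm; 0% = plate median of compound wells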
# PG9 binder = PG9 antibody binding by small molecule; TR-FRET gp120-PG9 antibody binding; inhibition, % at 6.7 µM; 0.43% of 360,000 active; AID 624416; in the data active = inhibition above about 8.5%
# rCAG binder = binds r(CAG) RNA repeats. r(CAG) RNA repeat, TO-PRO-1 dye displacement fluorescence. inhibition, % at 3 µM. 1.3% of 370,000 active. AID 651821;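 active = inhibition above the plate cutoff, the mean of all test compounds on that plate plus 3 SD, cut at about 35% in these data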;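 note: 0% = DMSO alone and 100% = 100 µM mitoxantrone as full dye displacement; higher means more dye released from RNA so lower well fluorescence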
# UHRF1 MBD2 ctr = blocks human UHRF1 binding to methylated DNA. Q96T88. UHRF1 binding to methylated oligo, TR-FRET. inhibition, % at 4.4 µM. 0.75% of 370,000 active; in the data active = inhibition above about 21%;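 note: UHRF1 SRA domain binding a hemimethylated CpG hairpin DNA probe; 0% = median of test compound wells and 100% = reference inhibitor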
# DNMT1 block = blocks human DNA methyltransferase DNMT1 | DNMT1 molecular beacon, Hinp1I cleavage, fluorescence | 0.83% of 360,000 active | P26358 | inhibition (reported as % activation of signal), % at 10 µM; in the data active = inhibition above about 50%
# MBD2 inh = inhibitors of human MBD2 binding to methylated oligonucleotide; inhibition, % at 4.4 µM; AID 686964; TR-FRET; 0.31% of 370,000 active; Q9UBB5; in the data active = inhibition above about 13%
# Target sequence (Q9UBB5 whole entry, looked up): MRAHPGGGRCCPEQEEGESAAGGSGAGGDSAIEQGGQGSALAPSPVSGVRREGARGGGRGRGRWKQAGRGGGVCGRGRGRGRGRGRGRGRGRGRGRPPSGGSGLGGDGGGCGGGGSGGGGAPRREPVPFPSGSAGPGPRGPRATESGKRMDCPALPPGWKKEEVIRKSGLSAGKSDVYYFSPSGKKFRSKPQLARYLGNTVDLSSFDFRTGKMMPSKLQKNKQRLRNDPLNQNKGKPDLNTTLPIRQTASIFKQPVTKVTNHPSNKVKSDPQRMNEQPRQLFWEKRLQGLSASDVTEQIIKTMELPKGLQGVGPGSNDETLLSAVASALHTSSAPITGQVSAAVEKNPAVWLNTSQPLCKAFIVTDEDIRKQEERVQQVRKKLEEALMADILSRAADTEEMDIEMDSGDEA
# The depositor's hits bear a star; x = not tested or not shown.
SMILES,LEDGF integ inh,PG9 binder,rCAG binder,UHRF1 MBD2 ctr,DNMT1 block,MBD2 inh
COc1cc2nc(NC(=O)c3ccccc3)sc(=O)c2cc1OC,-4.2,25.2*,2.5,-1.6,-6.1,0.3
COc1ccc(S(=O)(=O)Nc2ccc3c(c2)C(=O)N([C@H](C)CO)C[C@H](C)[C@@H](CN(C)C(=O)Nc2ccc(F)cc2)OCCCC[C@H](C)O3)cc1,-3.9,-0.9,10.1,2.2,-1.3,-5.2
O=C1NN(c2ccc(Br)cc2)C(=O)/C1=C\c1ccc(O)cc1O,-0.1,-1.0,45.9*,0.2,5.6,4.6
COc1cccc(N2CC(=O)Nc3c(oc4nc(-c5ccccc5)cc(C)c34)C2=O)c1,-5.3,0.2,2.9,45.0*,0.9,-1.5
CC(=O)COC(=O)C1CCN(S(=O)(=O)c2cc([N+](=O)[O-])ccc2Cl)CC1,2.2,-1.2,12.4,6.4,55.9*,1.1
O=S(=O)(Nc1nc2ccccc2nc1Cl)c1ccc2ccccc2c1,3.9,2.8,48.8*,2.5,2.0,0.8
COc1cccc2sc(Nc3nc4ccc(NC(C)=O)cc4s3)nc12,-12.8,0.4,49.4*,-0.9,-15.9,0.0
O=C(NCCc1c[nH]c2ccccc12)OCc1cn(Cc2ccc(F)cc2F)nn1,2.3,x,1.7,-1.7,x,-1.8
CCn1c(=O)n(CC(=O)N2CCOCC2)c(=O)c2ccccc21,-1.8,x,0.1,-0.1,x,-3.3
COc1ccc(S(=O)(=O)N2CCOC23CCN(S(C)(=O)=O)CC3)cc1,-4.7,0.6,-0.1,5.1,1.9,-2.1
COc1ccccc1C(=O)COC(=O)c1ccc(N(C)C)cc1,0.7,-1.6,0.1,99.7*,-8.7,3.1
COc1ccccc1N1CCN(N=Cc2ccccc2Br)CC1,2.2,x,-0.2,2.4,x,6.6
O=C(N/N=C/c1ccccc1)c1n[nH]c2c1CCCC2,1.8,-0.6,-2.0,0.8,-1.2,1.7
Cc1ccc(S(=O)(=O)N2CCCCC2)cc1C(=O)OCC(=O)NC(=O)NC12CC3CC(CC(C3)C1)C2,0.8,-1.2,2.7,45.1*,1.3,-4.6
O=C(Nc1ccccc1Cl)c1ccc2c(=O)n3c(nc2c1)CCC3,-3.6,1.1,0.8,-0.6,0.4,0.3
CC(C)N1CCC(N2CCN(Cc3cccc4nonc34)CC2CCO)CC1 (stereo not given),-12.6,-0.8,0.3,78.7*,3.8,-2.0
Nc1nnnn1/N=C/c1ccccc1OCc1ccc(Cl)cc1,4.7,-1.5,10.5,1.2,2.7,-7.3
Cn1c(/C=C/c2ccccc2)nc2ccccc2c1=O,0.0,-2.8,-2.8,-0.3,5.6,-2.1
COC(=O)[C@]12C[C@H](CC(=O)NCCCN3CCCC3=O)C(=O)N(Cc3ccco3)C1=C[C@H](C(C)C)O[C@@H]2C1CC1,-1.7,x,-1.4,-3.0,x,2.8
COc1ccc2cc(C3CC=C(CO)CN3S(=O)(=O)c3ccccc3[N+](=O)[O-])n(C(=O)OC(C)(C)C)c2c1 (stereo not given),3.5,-0.8,9.2,1.0,x,0.4
O=c1cc(O)c2sc(Nc3ccc(F)c(Cl)c3)nc2[nH]1,5.7,0.7,35.1*,1.5,-26.3,3.7
CC(C)Cc1nnc(NC(=O)CCC(=O)Nc2ccc(Cl)cc2)s1,-2.0,1.1,-1.0,-0.6,8.2,-4.8
CCCCc1c(-c2ccccc2OC)ncn1Cc1cccc(F)c1F,-2.0,-0.3,-0.6,-1.5,x,-3.4
O=C(N[C@H](Cc1ccccc1)C(=O)N1CCN(C(=O)N2CCOCC2)CC1)[C@H]1O[C@@H](n2ccc(=O)[nH]c2=O)[C@H](O)[C@@H]1O,-3.8,-1.9,-0.4,-0.9,x,3.4
CN(C)CCNc1ncnc2oc(-c3ccccc3)c(-c3ccccc3)c12,-1.2,1.8,3.6,-2.3,-0.7,5.0
SMILES,LEDGF integ inh,PG9 binder,rCAG binder,UHRF1 MBD2 ctr,DNMT1 block,MBD2 inh
CN1CCOc2ccc(S(=O)(=O)NCCc3ccc(Cl)cc3)cc21,6.6,-1.7,5.6,29.8*,1.3,5.4
CN(C(=O)CNC(=O)c1ccccc1OCC(=O)Nc1ccc(Br)cc1)c1ccccc1,4.4,x,2.4,1.1,x,-3.1
CC(C)(C)SCCNS(=O)(=O)c1ccc(F)cc1,-1.5,0.9,-5.1,24.1*,2.3,0.8
Cc1ccc(S(=O)(=O)N2CCN(C(=O)CCC(=O)NCCc3ccc(S(N)(=O)=O)cc3)CC2)c(C)c1,-1.1,1.4,-2.3,43.8*,-1.9,8.2
COCCNC(=O)C1CCCN(Cc2ccc(-c3ccccc3)cc2)CC1 (stereo not given),-2.8,-2.8,1.4,-0.8,-4.7,0.2
CCCc1nc2ccc(C(=O)OC)cn2c1Cc1ccccc1C(F)(F)F,2.2,-1.2,2.4,24.7*,15.6,11.2
Cc1ccc([N+](=O)[O-])cc1NC(=O)/C=C/C(=O)O,-8.6,1.8,-2.5,40.2*,2.3,-5.6
C[C@@H]1CCCCO[C@H](CN(C)C(=O)C2CCCCC2)[C@@H](C)CN([C@H](C)CO)C(=O)c2cc(N(C)C)ccc2O1,-2.9,-2.0,0.8,50.0*,0.6,0.9
Cc1ccc(C(=O)NC2CCS(=O)(=O)C2)cc1S(=O)(=O)N1CCCCC1 (stereo not given),0.8,0.5,-1.1,24.9*,2.0,-2.8
COc1ccc(N=C2NC(=O)/C(=C/C=C/c3ccccc3)S2)cc1,-0.2,-1.1,6.6,7.0,15.6,-0.2
COc1cc(/C=C/C(=O)c2ccc(NS(=O)(=O)c3ccc(C)cc3)cc2)cc(OC)c1O,-0.9,1.0,47.0*,4.9,-22.4,3.9
C=CC1=C(C(=O)O)N2C(=O)[C@@H](NC(=O)/C(=N\O)c3csc(N)n3)[C@H]2SC1 (stereo in doubt),5.9,-0.6,3.5,7.0,88.7*,10.7
Cc1cc(C)nc(NS(=O)(=O)c2ccc(N3C(=O)C4CC=C(Cl)CC4C3=O)cc2)n1 (stereo not given),-0.3,-0.5,11.8,2.4,-0.6,2.9
Cc1c(Cl)c([N+](=O)[O-])nn1CCCC(=O)N1CCN(c2ccccc2)CC1,1.1,1.7,-4.5,31.2*,-3.6,-3.6
CC(C)Oc1ccc2ccccc2c1CNC[C@H]1O[C@@H](n2cnc(C(N)=O)n2)[C@H](O)[C@@H]1O,2.9,-4.2,-0.6,43.9*,1.0,5.6
Cc1ccc(S(=O)(=O)Nc2cc(-c3ccccc3)nn2C)cc1,-5.5,0.5,16.9,-0.5,0.9,-0.4
COC[C@@H]1CCCN1c1ccc2c(c1)O[C@H](COCc1ccccc1)CN([C@H](C)c1ccccc1)S2(=O)=O,-0.5,-1.4,8.7,9.2,x,2.5
COc1ccc(-c2noc(CNC(=O)Nc3ccc(F)cc3)n2)cc1,-3.1,-0.4,4.9,65.2*,-4.0,3.5
CCc1ccc(S(=O)(=O)c2nnn3c2nc(NCCNC(C)=O)c2ccccc23)cc1,-2.6,0.2,3.1,0.1,-1.7,4.1
Clc1cccc(Cc2c(C3CCCCC3)nc3c4ccccc4ccn23)c1,5.5,-0.4,2.0,24.1*,x,2.9
COc1ccc(-n2c(C)cc(C(=O)CCl)c2C)cc1,2.1,-1.0,-1.5,23.6*,14.5,3.1
